# TDP1 cell CPT: DT40-hTDP1 cell growth loss with CPT; chicken DT40 Tdp1-/-;hTDP1 cells + 20 nM CPT, ATP luminescence, 48 h; Potency, µM (titrated, usually from 46.2 µM), inactives show top-dose activity change, negative = growth inhibition, most hits filed as inhibitors; 420,000 compounds, 12% hits; AID 686979; also: potency is read from the fitted curve at half-maximal effect; nearly all actives have a fitted effect of over 55% in size
#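 Chicken DT40 Tdp1-/- cells complemented with human TDP1, 400 cells/well, exposed to compounds plus 20 nM camptothecin for at least 48 h at 37 C; viability read as ATP content by CellTiter-Glo luminescence.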
# IL-1B inflam inh: blocks inflammasome-driven IL-1 beta release. THP-1 LPS/ATP IL-1B secretion, AlphaLISA, 16 h; active compounds read low. activity change, % at 57.5 µM. 360,000 compounds, 4.7% hits; in the data active = activity change below about -50%; inconclusive = mostly about -30% to -49%
#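 Secreted IL-1B measured by AlphaLISA bead assay after 16 h compound exposure of THP-1 cells; compounds (final up to 57.5 uM) added 1 h before LPS (250 ng/mL) and ATP (1.25 mM) stimulation; lower signal means less secretion.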
# HT1080NT lethal: kills 2HG-producing HT-1080-NT fibrosarcoma cells; HT-1080-NT fibrosarcoma viability, CellTiter-Glo ATP luminescence, 48 h; Potency, µM (titrated, usually from 46.1 µM), for the others: at the highest dose activity, negative = less viability, usual class: cytotoxic; 360,000 compounds, 1.6% hits; AID 686970;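 also: NT is the 2HG producing partner of a matched IDH1 knockdown line; potency is read from the fitted curve at half-maximal effect; 0% = DMSO-treated cells and -100% = media-only wells without cells; nearly all actives have a fitted effect of over 55% in size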
#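 HT-1080-NT fibrosarcoma cells (2HG-overproducing), 750 cells/well in RPMI with 5% FBS, dosed after 2 h and incubated 48 h at 37C. CellTiter-Glo luminescence normalized to DMSO and no-cell wells; concentration-response curves fitted and classed.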
# HT1080 IDH1KD tx: kills HT-1080 cells with IDH1 knockdown; AID 686971; 360,000 compounds, 2% hits; Potency, µM (top dose mostly 46.1 µM), for the others: at the top dose activity, negative = toxicity, actives largely listed as cytotoxic; HT-1080 IDH1 knockdown viability, ATP luminescence, 48 h;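 also: potency is read from the fitted curve at half-maximal effect; 0% = DMSO wells and -100% = cell-free medium wells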
#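 Luminescent ATP read-out (CellTiter-Glo, 10 min at room temperature) after 48 h compound exposure at 37 °C gave viability of IDH1-knockdown HT-1080 cells. Activity was normalised to DMSO and cell-free wells, then fitted as concentration-response curves.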
# TDP1 cell noCPT: qHTS for Inhibitors of human tyrosyl-DNA phosphodiesterase 1 (TDP1): qHTS in cells in absence of CPT. 420,000 compounds, 15% hits. DT40 Tdp1-/- hTDP1 cells, no CPT, ATP luminescence, 48 h. Potency, µM (highest dose often 46.2 µM), without a hit: at the top dose activity change, negative = growth inhibition, hits mostly inhibitors; also: potency is read from the fitted curve at half-maximal effect; nearly all actives have a fitted effect of over 55% in size
#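 Readout: luminescence from CellTiter-Glo after 30 min in the dark at RT. Cells: DT40 Tdp1-/- with stable hTDP1, 400/well. Exposure: compounds alone, ≥48 hr, 37 °C.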
# ELG1 repair inh: inhibitors of ELG1-dependent DNA repair in HEK293T cells; 330,000 compounds, 2.3% hits; AID 504467; HEK293T ELG1-luciferase reporter, luminescence, 16 h; DNA damage induced by 5-fluorouridine; Potency, µM (doses to about 46.1 µM), inactives show at the highest dose activity change, negative = inhibition, hits mostly inhibitors; also: potency is read from the fitted curve at half-maximal effect; nearly all actives have a fitted effect of over 55% in size
#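 Luminescence from the luciferase reporter, measured 30 min after ONE-Glo reagent at room temperature, was the read-out. Beforehand, 2,000 cells per well were exposed for 16 hr at 37 °C to 5-fluorouridine together with compound or vehicle.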
# ELG1 FLuc counter: luciferase inhibition in cell-free luciferin readout for ELG1 hits; shares compounds with ELG1 repair inh; cell-free firefly luciferase luminescence counter-screen, ViewLux; Potency, µM (doses to about 46.1 µM), for inactives: at the top dose activity change, negative = inhibition, most hits filed as inhibitors; 350 compounds, 3% hits; also: potency is read from the fitted curve at half-maximal effect
# ELG1 Luc conf: confirmation of human ELG1-dependent DNA repair inhibitors; 670 compounds, 68% hits; Potency, µM (top dose mostly 46.1 µM), inactives show at the highest dose activity change, negative = inhibition, most hits filed as inhibitors; shares compounds with ELG1 repair inh; HEK293T ELG1-luciferase levels, luminescence; cells co-treated with 5-fluorouridine; also: potency is read from the fitted curve at half-maximal effect; nearly all actives have a fitted effect of over 55% in size
# ELG1 MMS Luc: MMS-stimulated human ELG1 repair inhibition, confirmed. shares compounds with ELG1 repair inh. HEK293T luciferase-tagged ELG1 level, MMS stimulated. Potency, µM (series often up to 46.1 µM), for the others: top-dose activity change, negative = inhibition, usual class: inhibitors. 670 compounds, 53% hits; also: potency is read from the fitted curve at half-maximal effect; nearly all actives have a fitted effect of over 60% in size
# ELG1 5FU viab: confirmation of ELG1 repair inhibitors: viability with 5FU | 670 tested, under 10 active | cell viability with 5-FU, ELG1-dependent repair | Potency, µM (titrated, usually from 46.1 µM), for inactives: top-dose activity change, negative = viability loss, actives largely listed as cytotoxic | AID 624250 | shares compounds with ELG1 repair inh;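 also: ELG1-luc HEK293T cells cotreated with 5-fluorouridine at 10 µM final; potency is read from the fitted curve at half-maximal effect; viability measured 16 h after compound addition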
# ELG1 MMS cell: confirmation of ELG1 repair inhibitors: viability with MMS; Potency, µM (doses to about 46.1 µM), without a hit: at the highest dose activity change, negative = viability loss, most hits filed as cytotoxic; Cell viability with MMS, ELG1-dependent DNA repair; AID 624251; shares compounds with ELG1 repair inh; 670 compounds, 33% hits;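 also: ELG1-luc HEK293T cells co-treated with 10 µM MMS; potency is read from the fitted curve at half-maximal effect; viability read 16 h after compound addition; nearly all actives have a fitted effect of over 60% in size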
# ELG1 unstim viab: counter-screen for ELG1 repair inhibitors: unstimulated cell viability | cell viability counter-screen, unstimulated, luminescence | AID 624252 | shares compounds with ELG1 repair inh | Potency, µM (top dose mostly 45.9 µM), without a hit: top-dose activity change, negative = loss of viability, hits mostly cytotoxic | 900 compounds, 8% hits;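 also: potency is read from the fitted curve at half-maximal effect; compound exposure lasted 16 hours before reading; nearly all actives have a fitted effect of over 55% in size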
# FLuc enzyme: inhibits purified firefly luciferase, counter-screen for ELG1 hits. purified firefly luciferase, luminescence counter-screen. Potency, µM (series often up to 57.5 µM), without a hit: at the highest dose activity, negative = inhibition, most hits filed as inhibitors. shares compounds with ELG1 repair inh. 350 compounds, 10% hits; also: potency is read from the fitted curve at half-maximal effect
# Starred values were filed as active, the others as inactive; ? = inconclusive; . = no result shown; [ ] = dose if it differs, or a comment. Shown are actives, neighbours in structure and some others; about 19% of the full set was active somewhere. Unless noted, calls follow the shape of the dose curve; as a rule, active = well fitted curve in the direction sought with a large enough effect; inconclusive = small, poorly fitted or top-dose-only effect, or another doubt; inactive = no such curve, though single readings can be large; an effect the other way counts as inactive or inconclusive. Unless noted, % is scaled to controls: 0 for no effect and ±100 for the full control effect.
SMILES,TDP1 cell CPT,IL-1B inflam inh,HT1080NT lethal,HT1080 IDH1KD tx,TDP1 cell noCPT,ELG1 repair inh,ELG1 FLuc counter,ELG1 Luc conf,ELG1 MMS Luc,ELG1 5FU viab,ELG1 MMS cell,ELG1 unstim viab,FLuc enzyme
O=C(N/N=C\c1cccc(Cl)c1)c1n[nH]c2c1CCCC2,4%,?,-6%,-29%,-27%,?,.,.,.,.,.,.,.
COc1ccc(N(CC(=O)Nc2ccccc2OC)S(=O)(=O)c2ccc(OC)c(OC)c2)cc1,-22%,14,0%,-8%,-15%,-13%,.,.,.,.,.,.,.
O=C(NCCn1cccn1)c1ccc(OC2CCN(C(=O)C3CC3)CC2)cc1,-26%,-1,-1%,0%,9%,5%,.,.,.,.,.,.,.
CCOC(=O)c1cccc(NC(=O)C2Cc3ccccc3N2C(=O)c2ccccc2)c1 (stereo not given),-25%,.,.,.,-22%,.,.,.,.,.,.,.,.
CCN(C(=O)Cc1c(C(=O)O)n(C)c2ccccc12)c1cccc(C)c1,0%,36,4%,18%,4%,-9%,.,.,.,.,.,.,.
CN(C)c1ccc(-c2cc(NCc3cccnc3)ncn2)cc1,-17%,.,.,.,-16%,.,.,.,.,.,.,.,.
COc1cc(-c2noc(C)c2/C=C/c2cccc([N+](=O)[O-])c2)cc(OC)c1OC,1.3µM*,57,2.3µM*,3.7µM*,1.6µM*,2.6µM*,.,2µM*,7.1µM*,?,?,?,.
CC(C)c1nc2sc3c(NCc4ccco4)ncnc3c2c2c1COC(C)(C)C2,18µM*,?,-26%,?,23µM*,?,21%,11µM*,13%,?,-2%,?,-3%
COc1ccc(NS(=O)(=O)c2cccc(C(=O)OCC(=O)N3CCN(c4ccc(OC)cc4)CC3)c2)cc1,13µM*,-11,-4%,-20%,13µM*,4.6µM*,.,?,7.9µM*,-7%,7.9µM*,?,.
Cc1ccc(S(=O)(=O)NCCc2nnc3ccc(SCC(=O)Nc4nc5ccccc5s4)nn23)cc1,.,.,.,.,.,-3%,?,-2%,4%,0%,2%,0%,-5%
CCCn1ncc(/C=N/O)c1C,?,21,-1%,-1%,?,?,.,.,.,.,.,.,.
CC(C)c1nc2sc3c(=O)n(N)cnc3c2c2c1COC(C)(C)C2,0%,26,6%,14%,?,7%,-2%,?,-5%,?,3%,2%,-3%
c1ccc(-c2cn(C[C@H]3CC[C@@H]([C@@H]4CC[C@H](Cn5cc(-c6ccccn6)nn5)O4)O3)nn2)nc1,-28%,3,5%,1%,-24%,8%,.,.,.,.,.,.,.
COc1cc(C)c2c(=O)cc(-c3ccccc3)oc2c1,?,.,.,.,?,.,.,.,.,.,.,-6%,.
O=C(c1cn(Cc2ccccc2)nc1-c1cccnc1)N1CCN(Cc2ccccc2)CC1,?,-6,0%[9.24 µM],-2%,-12%,-9%,.,.,.,.,.,.,.
Cn1c(=O)c2c(ncn2CC(=O)OCCCC(=O)c2ccc(Br)cc2)n(C)c1=O,18µM*,32,-5%,-8%,6.5µM*,?,-3%,?,2.5µM*,-2%,2.2µM*,?,2%
Cc1ccc2c(c1)S/C(=C/c1ccc[n+](CCO)c1)N2C,0.65µM*,-26,-17%,?,1.2µM*,2.9µM*,.,2%,8.9µM*,-14%,8.9µM*,?,.
COc1ccc2c(c1)c1c(c(=O)n(-c3ccc(F)c(Cl)c3)c(=O)n1CC(N)=O)n2C,-23%,.,.,.,-9%,.,.,.,.,.,.,.,.
CCN1CCN(c2oc(-c3ccc(OC)cc3)nc2C#N)CC1,?,-8,-1%,15%,?,.,.,.,.,.,.,.,.
COc1ccc(-c2nc3c(c(SCC(=O)N4CCOCC4)n2)Cc2c(CO)cnc(C)c2O3)cc1,15µM*,?,-10%,-11%,10µM*,1.3µM*,20%,3.5µM*,?,6%,-2%,-16%,0%
COc1ccc2cc(C[C@@H]3CC[C@@H](CO)O3)ccc2c1,1%,9,4%,2%,-25%,?,.,.,.,.,.,-2%,.
Cc1nn(-c2ccccc2)c(N2CCCC2)c1/C=N/n1cnc2scc(-c3ccccc3)c2c1=O,10µM*,37,1%,2%,13µM*,13µM*,2%,4.5µM*,?,6%,-9%,?,-4%
